The list is not random: actives were taken first. Their share in the collection is about 2.8%.
RGS4 inhibitor: Inhibitors of Regulator of G Protein Signaling (RGS) 4: qHTS; Transcreener GDP fluorescence polarization, RGS4-accelerated GTP hydrolysis; AID 504845, 2011; 390,000 tested, 0.039% active; Potency, µM (doses to about 114 µM), most hits filed as inhibitors; Regulator of G-protein signaling 4 (Homo sapiens), P49798; active means well fitted inhibition curve with a large enough effect; inconclusive means small, poorly fitted or top-dose-only effect; inactive means no such curve, though single readings can be large or run the other way; further: nearly all actives have a fitted effect of over 75% in size
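MLSMR compounds (23 nl, pin-transferred) preincubated 10 min at room temperature with a 500nM (2x) first reagent, then RGS4 at 900nM (2x) plus Transcreener GDP mix added; fluorescence polarization (620/688 nm) read before and after 90 min at 30 °C.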
PI4K2A block: qHTS for small molecular inhibitors of PI4K2A | Phosphatidylinositol 4-kinase type 2-alpha (Homo sapiens), Q9BTU6 | purified PI4K2A, ADP-Glo luminescence, 1 h; stronger effect = lower value | activity change, negative = inhibition, % at 76.9 µM | 420,000 tested, 0.13% active | AID 1346378, 2018; in the data active means activity change below about -50%; inconclusive means mostly about -30% to -49%
Target sequence (Q9BTU6 whole entry, looked up): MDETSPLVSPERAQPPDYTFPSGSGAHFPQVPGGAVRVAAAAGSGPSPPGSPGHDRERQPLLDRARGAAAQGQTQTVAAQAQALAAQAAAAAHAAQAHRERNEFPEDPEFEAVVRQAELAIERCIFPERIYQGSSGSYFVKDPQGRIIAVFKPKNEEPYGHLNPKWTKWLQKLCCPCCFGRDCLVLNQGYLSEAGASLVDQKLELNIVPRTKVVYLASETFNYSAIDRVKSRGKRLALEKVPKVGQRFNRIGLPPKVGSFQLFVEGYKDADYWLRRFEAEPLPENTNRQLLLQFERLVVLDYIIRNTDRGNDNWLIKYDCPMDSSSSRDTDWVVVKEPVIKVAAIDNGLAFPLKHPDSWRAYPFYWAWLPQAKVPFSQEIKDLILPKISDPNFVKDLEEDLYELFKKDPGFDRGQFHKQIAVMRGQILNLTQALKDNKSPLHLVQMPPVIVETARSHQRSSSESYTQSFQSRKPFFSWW
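In this quantitative HTS, ADP production by PI4K2A was quantified luminescently after 1 h at ambient temperature; 100 microM adenosine served as plate-quality control.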
DRD3 antagonist: qHTS of D3 Dopamine Receptor Antagonist: qHTS. D3R cells, DiscoveRx beta-arrestin luminescence, antagonist mode; stronger effect = lower value. 360,000 tested, 2.5% active. max response, negative = inhibition, %. AID 652054, 2013; in the data active means max response below about -50%; inconclusive means no clear call, values can overlap the other calls
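Cells expressing the human receptor were seeded at 1500 cells/well, incubated overnight at 37 degrees C in 5% CO2, then exposed to library compounds with dopamine controls for 90 minutes at 37 degrees C before luminescent detection.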
D3 ag: qHTS of D3 Dopamine Receptor Agonist: qHTS; D(3) dopamine receptor (Homo sapiens), P35462; D3R DiscoveRx beta-arrestin cells, luminescence, 90 min; max activation, %; 410,000 tested, 0.58% active; AID 652048, 2013; in the data active means max activation above about 30%
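Agonist-mode cell screen: cells plated at 1500/well and incubated overnight at 37 °C, then exposed to library compounds for 90 min at 37 °C. Detection reagent was added for 30–60 min at room temperature, and luminescence was read.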
pAkt inh: HTS Assay for Inhibitors of Akt Phophorylation: Primary Screen; Neuro2A IGF-stimulated pAkt S473 HTRF, 20 min; stronger effect = lower value; activity change, % for hits at 50 µM; 360,000 tested, 0.32% active; AID 651550, 2012; in the data active means activity change below about -80%; inconclusive means mostly about -51% to -80%
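Single-point screen (50 µM final compound) in Neuro2A cells stimulated 20 min with 6 nM IGF at 37 deg C. After lysis, Ser473-phosphorylated Akt read by HTRF (ex 330 nm, em 615/665 nm) as the 665/615 ratio.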
LDHA block: qHTS assay for inhibitors of human lactate dehydrogenase. L-lactate dehydrogenase A chain (Homo sapiens), P00338. purified LDHA, NADH/diaphorase-resazurin fluorescence; stronger effect = lower value. activity change, % (values are at about 110 or 230 µM). 480,000 tested, 0.15% active; in the data active means activity change below about -30%; inconclusive means mostly about -25% to -30%
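LDH5 2 nM; NADH 0.06 mM, pyruvate 0.2 mM; 200 mM Tris pH 7.4, EDTA, Tween-20; 5 min RT. Detection: diaphorase 0.133 mg/mL + resazurin 37 µM, fluorescence ex540/em590 at 0 and 20 min; normalized to enzyme-free and DMSO wells.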
Large screens that a line does not name were inactive.

COCCNC(=S)Nc1cc(OC)c(OC)cc1C#N	DRD3 antagonist -50.8
O=c1cc(N2CCCCC2)c(-c2ccccc2)nn1Cc1c(Cl)cccc1Cl	DRD3 antagonist -69
O=C(Nc1ccccc1)c1cnc(-c2ccccc2)nc1-c1ccccc1	D3 ag 43.0
O=C(C[n+]1ccccc1)Nc1cc(C(F)(F)F)ccc1Cl	DRD3 antagonist -58.1
CC(O)(c1ccc(F)c(F)c1)c1nc(-c2ccc3ccccc3c2)cs1 (stereo not drawn)	DRD3 antagonist -55.6 (no result: RGS4 inhibitor)
Cc1ccccc1C(=O)NC(c1ccc(Cl)cc1)c1cccnc1 (stereo not drawn)	none (no result: RGS4 inhibitor, PI4K2A block, DRD3 antagonist, D3 ag, pAkt inh)
CCc1ccc2cc(-c3ccc(C)c(C)c3)cn2c1	none (no result: RGS4 inhibitor, PI4K2A block, DRD3 antagonist, D3 ag, pAkt inh)
CCCCc1c(C)nn(-c2nc(CC(=O)Nc3cccc(C(C)=O)c3)cs2)c1C	none (no result: RGS4 inhibitor, PI4K2A block, DRD3 antagonist, D3 ag, pAkt inh)
C=CCN1C(=O)C(=O)N(Cc2coc(-c3ccc(C)cc3)n2)C1=O	none (no result: RGS4 inhibitor, PI4K2A block, DRD3 antagonist, D3 ag, pAkt inh)
Fc1ccc(CN2CCCN(C(=S)Nc3ccc(F)cc3)CC2)cc1	DRD3 antagonist -59
CCOCCn1c(N2CCN(C)CC2)nc2c1c(=O)[nH]c(=O)n2C	none (no result: RGS4 inhibitor, PI4K2A block, DRD3 antagonist, D3 ag, pAkt inh)
Cc1nnc(SCC(=O)Nc2sc3c(c2C#N)CCCC3)[nH]c1=O	RGS4 inhibitor inconclusive, DRD3 antagonist -54.1
COc1ccc(NC(=O)NCCCN2CCc3ccccc3C2)cc1	DRD3 antagonist -108
O=C(CCCc1ccccc1)Nc1ccnn1C1CCN(Cc2ccccn2)CC1	none
COc1cc(OC)c2c(c1C(CCN1CCOCC1)c1ccc(N(C)C)cc1)OC(=O)CC2c1ccc(N(C)C)cc1 (stereo not drawn)	none
Cc1cc[n+](CC(=O)Nc2cc(C(F)(F)F)ccc2Cl)cc1	DRD3 antagonist -191.9
COc1ccc(OC)c(NC(=O)c2ccc(CN3CCc4ccccc4C3)cc2)c1	DRD3 antagonist -109
COc1cc(OC)c2c(c1C(CCN1CCCC(C)C1)c1ccc(N(C)C)cc1)OC(=O)CC2c1ccc(N(C)C)cc1 (stereo not drawn)	none (no result: PI4K2A block, DRD3 antagonist, D3 ag, pAkt inh, LDHA block)
CC(=O)c1cccc(OCC(O)CNCC2COc3ccccc3O2)c1 (stereo not drawn)	DRD3 antagonist -51.1, D3 ag 36.6
COc1cc(C2C3=C(CCCC3=O)OC3=C2C(=O)CCC3)ccc1OCc1ccc(C(=O)O)cc1	none (no result: RGS4 inhibitor, PI4K2A block, DRD3 antagonist, D3 ag, pAkt inh)
CCCN1CCC(=O)N([C@H](COc2ccccc2)c2ccccc2)CC1	DRD3 antagonist -104
COc1ccc(N(C)C(=O)CCC(=O)Nc2ccc3nc(N4CCOCC4)cc(C)c3c2)c(OC)c1	D3 ag 35.0
CNC(=O)c1nn(CN2CCN(Cc3cc(C)ccc3OC)CC2)c(=O)c2ccccc12	none (no result: RGS4 inhibitor, PI4K2A block, DRD3 antagonist, D3 ag, pAkt inh)
Cc1ccccc1CN1CCC(n2nccc2NC(=O)CCCc2ccccc2)CC1	DRD3 antagonist -80
Cc1ccc(C)c(S(=O)(=O)/N=C2\C=C(NS(=O)(=O)c3ccccc3)C(=O)c3ccccc32)c1	DRD3 antagonist inconclusive
O=C(c1nn(Cc2ccccc2)c(=O)c2ccccc12)N1CCc2ccccc21	none (no result: RGS4 inhibitor, PI4K2A block, DRD3 antagonist, D3 ag, pAkt inh)
O=C(CC(NS(=O)(=O)c1ccc(Cl)cc1)c1ccco1)N1CCc2ccccc21 (stereo not drawn)	DRD3 antagonist -69 (no result: pAkt inh)
COc1ccc(-n2c(SC(C)C(=O)Nc3ncc(Cl)cc3Cl)nc3ccccc32)cc1 (stereo not drawn)	D3 ag 36
O=C(COC(=O)c1cccnc1)Nc1ccccc1	none
Brc1ccc(-c2nnc3sc(CN4CCC5(CC4)OCCO5)cn23)cc1	pAkt inh -102%
CCCn1c(SCC(=O)c2cc(C)n(-c3cc(C)on3)c2C)n[nH]c1=O	D3 ag 30.7
COc1cc(/C=C(/C(=O)c2cccs2)c2nc3ccccc3[nH]2)cc(OC)c1O	RGS4 inhibitor inconclusive, DRD3 antagonist -99.9
COc1ccc(C(=O)Nc2cc(-c3nc4ccccc4o3)ccc2C)c(OC)c1	none (no result: RGS4 inhibitor, PI4K2A block, DRD3 antagonist, D3 ag, pAkt inh)
OCCC1CN(Cc2cccs2)CCN1Cc1ccccc1 (stereo not drawn)	none
CCC[n+]1c2ccccc2cc2ccccc21	RGS4 inhibitor inconclusive, DRD3 antagonist inconclusive

From PubChem BioAssay
